Data reported in PubChem BioAssay (NCI).
Where “and” joins values, the source holds several entries; their conditions need not be identical. Equal entries are not always repeated. The panel holds about 83,000 compounds, 20% with a hit somewhere; the sample as a whole holds those more often.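 Values shown are percent growth following 48 h exposure of cells in 96-well plates to a single concentration of compound; below 10 was considered active.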 Calls of active or inactive are those of the source.

Test system: HL-60(TB) leukemia
Test: NCI-60 one-dose screen, 48 h (100 = growth as untreated, 0 = no growth, -100 = all killed)
Conditions: 10 µM unless noted

Compound	growth
CCn1cnc(C[C@H](NC(=O)[C@@H](NC(=O)Nc2cc(C(F)(F)F)cc(C(F)(F)F)c2)C(C)(C)C)C(=O)OC)c1	-71.5% [100 µM] (active)
C=CC(=O)Nc1cccc(-c2nc(SC)nc(Nc3ccccc3OC)c2C#N)c1	14.1% (inactive)
CN(C)c1ccc(/C=N/n2c(-c3cc(F)c(Cl)cc3Cl)nn(CN3CCOCC3)c2=S)cc1	101% (inactive)
C[C@]12CC[C@@H]3c4ccc(O)cc4C[C@@H](O)[C@H]3[C@@H]1CC[C@@H]2O	101% (inactive)
C#CCn1c(-c2cccc(OCCCCl)c2)nc2c1c(=O)n(C)c(=O)n2C	-15.7% (active)
NC(CCc1nc2ccccc2c(=O)[nH]1)C(=O)O (centres undefined)	103% (inactive)
CCOC(=O)c1sc(-c2ccc(OS(=O)(=O)c3ccc(Br)s3)c(C=O)c2)nc1C	20% (inactive)
COc1cc(-c2nn(-c3cccc(NC(=O)c4ccccc4)c3)cc2-c2ccncc2)ccc1Cl	-18.8% (active)
O=c1ccn(-c2ncnc3nc[nH]c23)cc1	92.7% (inactive)
CC(C)n1cnc2c(=S)nc[nH]c21	141% (inactive)
c1ccc(-c2nc(N3CCOCC3)c3c4c(sc3n2)CCCCCC4)nc1	68.4% (inactive)
COc1ccc(NC(=O)CSc2nc3ccc(Cl)cc3c(=O)n2-c2ccccc2C(F)(F)F)c(OC)c1OC	105% (inactive)
CC[C@]12CN3CCc4c([nH]c5ccccc45)[C@@](C(=O)OC)(c4cc5c(cc4OC)N(C)[C@H]4[C@@](O)(C(=O)OC)[C@H](OC(C)=O)[C@]6(CC)C=CCN7CC[C@]54[C@@H]76)CC(C3)[C@H]1O2 (some centres undefined)	-1.28% (active)
Cc1ccc(S(=O)(=O)n2ccnc2)cc1	124% (inactive)
Cc1cccc(Cl)c1NC(=O)c1ccc2nc(NC(=O)NC3CC(C)(C)NC(C)(C)C3)sc2c1	110% (inactive)
CCCCCCN(CCCCCC)C(=N)c1ccnc2ccccc12	43.2% (inactive)
COC(=O)c1ccc2[nH]c(O)c(C(=Nc3ccc(N(C)C(=O)CN4CCN(C)CC4)cc3)c3ccc4c(c3)OCO4)c2c1	-34.9% (active)
COc1ccc2c(=O)cc(-c3ccccc3)[nH]c2c1	11.5% (inactive) and -29.9% (active)
O=C(O)C1CSC(c2ccccc2)N1 (centres undefined)	128% (inactive)
CCOC(=O)CNC(=O)CCCCSc1ncnc2nc[nH]c12	91.1% (inactive)

Compound	growth
CC1=C(C(=O)OCC2CCN(C(=O)OC(C)(C)C)CC2)[C@@H](c2cccc(C#N)c2)C2=C(CC(C)(C)CC2=O)N1	16.8% (inactive)
COc1ccc(-c2n[nH]nc2-c2csc3ccccc23)cc1OC	10.1% (inactive)
Cc1cc(CC(=O)O)n(C)c1C(=O)c1ccc(Cl)cc1	105% (inactive)
COC(=O)/C=C/c1cc(OC(C)=O)c2c(c1)[C@@H](C(=O)OC)[C@H](c1ccc(OC(C)=O)c(OC(C)=O)c1)O2	-42.8% (active)
O=C1CSC(=S)N1Cc1cccnc1	13.8% (inactive)
Oc1cccc(-c2nc3sccn3c2-c2ccncn2)c1	99.2% (inactive)
COc1ccc(COC(C)=O)cc1	112% (inactive)
Cc1ccc(C2=Nc3c(N)ncnc3NC(c3cccc(Nc4ccnc5cc(C(F)(F)F)ccc45)c3)C2)cc1 (centres undefined)	0.514% (active)
COc1ccc(C(=O)n2nc(CC(=O)NCc3ccccc3)nc2N)cc1	91.9% (inactive)
O=C(Cn1ccc(=O)[nH]c1=O)c1ccc([N+](=O)[O-])o1	87.1% (inactive)
Cc1nc2ncccc2nc1Nc1ccc(S(=O)(=O)Nc2cncs2)cc1	109% (inactive)
COc1ccc(-c2nc3sc(-c4ccccc4)c(-c4ccccc4)n3c2/C=C/C(=O)c2ccccn2)cc1	50.5% (inactive)
CSc1ccc(SC2c3ccc(C)cc3Oc3nc(N)c(C#N)c(N)c32)cc1 (centres undefined)	-52% (active)
C#CCOc1ccc2ncnc(Nc3ccc(NC(=O)CCl)cc3)c2c1	-57.5% (active)
CCN1C(=O)N(CC)C2C1NN=c1s/c(=C\c3cccnc3)c(=O)n12 (centres undefined)	-27.5% (active)
COc1ccc2nc3ccc(OC)cc3c(SCCCN)c2c1	50.2% (inactive)
Oc1ccc(/C=N/N=C2c3ccccc3-c3ccccc32)c(O)c1	71.7% (inactive)
COc1cc(-c2cc(/C=C3\CCCCC3=O)[nH]n2)cc(OC)c1OC	97.9% (inactive)
CC(=O)Nc1nc2ccc(NS(=O)(=O)c3cccc4c(N(C)C)cccc34)cc2[nH]1	27.8% (inactive)
